Results as given in PubChem BioAssay.
Calls of active or inactive are those of the source.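 How the source made its calls, unless noted: active means fluorescence slope after compound addition differing from the mean of all screened samples at 99.7% confidence, in either direction; inactive means the rest.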

Columns and labels:
[1] = inhibitors of TNFa-induced NFkB p65 translocation, primary screen, imaging, HUVEC, MLSMR starter and 10KST1 sets (AID 438;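 active means inhibition above 20% together with a positive visual image hit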;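 further: compound added about 3h40 before a 20 min TNFalpha stimulation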;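 on inhibition: signal is the nuclear over cytoplasmic p65 intensity ratio per well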); details: HUVEC TNFa-induced p65 nuclear translocation; cell count: measured here: nuclei count (cytotoxicity indicator), at 2.08 µM; inhibition: at 2 µM, stronger effect = higher value, 0% TNFa-plus-vehicle, 100% no-TNFa wells
[2] = reduction of polyQ htt aggregates in cells – imaging, exon1htt(103Q)mCFP cells, high-content imaging, primary screen (AID 483;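 active means visual image review flags a hit and inhibition of aggregation exceeds 20%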;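 further: compound exposure lasted 3 days before fixation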;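 on nuclei count: percent of the per-plate median nuclei count of sample wells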); details: exon1htt(103Q)mCFP cell line, aggregate imaging, at 2 µM; inhibition of aggregation: stronger effect = higher value; nuclei count: measured here: cell count, toxicity
[3] = endothelial E-selectin expression blockers – imaging, HUVEC, immunofluorescence, MLSMR starter and 10KST1 sets, primary screen (AID 487;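 active means visually confirmed hit in the image check and inhibition above 20%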;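 on inhibition: signal is fraction of cell area covered by stained E-selectin grains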;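 on nuclei count: 100% = median nuclei count of all wells on the same plate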); details: HUVEC TNFalpha-induced E-selectin immunofluorescence imaging, at 2 µM; inhibition: stronger effect = higher value; nuclei count: measured here: cell number, toxicity
[4] = biological target: Voltage-gated potassium channel subunit beta-2 (Rattus norvegicus) (UniProt P62483); test: inhibitors of rat Kvbeta2 reductase activity – biochemical, NADPH fluorescence, primary screen (AID 622;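 active means fluorescence slope higher than the sample average by over 3 SD, cut at about -0.22 in these data, passing the limit was not always enough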;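 further: slope of raw intensity against log time taken from 70 to 1610 s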); details: recombinant KvBeta, 4-cyanobenzaldehyde reduction, at 10 µM, stronger effect = higher value
Chain of Voltage-gated potassium channel subunit beta-2 (Rattus norvegicus) (P62483 whole entry, looked up): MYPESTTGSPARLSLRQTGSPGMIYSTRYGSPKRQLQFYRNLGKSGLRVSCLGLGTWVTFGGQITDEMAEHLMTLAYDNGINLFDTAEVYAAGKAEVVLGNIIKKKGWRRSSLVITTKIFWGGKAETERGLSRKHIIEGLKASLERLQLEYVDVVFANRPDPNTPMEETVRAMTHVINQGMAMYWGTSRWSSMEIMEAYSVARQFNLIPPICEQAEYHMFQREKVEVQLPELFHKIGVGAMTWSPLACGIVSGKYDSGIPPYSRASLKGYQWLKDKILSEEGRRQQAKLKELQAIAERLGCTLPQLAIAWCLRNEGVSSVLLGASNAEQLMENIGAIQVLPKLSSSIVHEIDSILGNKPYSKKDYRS

[5] = biological target: Voltage-gated potassium channel subunit beta-2 (Rattus norvegicus) (UniProt P62483); test: enhancers of rat Kvbeta2 NADPH turnover – biochemical, NADPH fluorescence, primary screen (AID 623;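 active means NADPH fluorescence slope more negative than the mean of all samples by about 3 SD, 99.7% confidence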;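 further: fluorescence intensity change per second fitted from 20 to 320 s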); details: Recombinant KvBeta, NADPH fluorescence decrease slope, 10 min; at 10 µM; stronger effect = lower value
[6] = biological target: Alpha-2C adrenergic receptor (Homo sapiens) (UniProt P18825); test: compounds altering alpha2C-coupled GIRK flux – cell-based, HEK293 alpha2C/GIRK1/2, thallium flux, primary screen (AID 624); details: thallium flux BTC fluorescence, at 10 µM, actives lie on both sides;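 further: slope of fluorescence ratio to pre-addition baseline per second over 15 to 24 s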
Chain of Alpha-2C adrenergic receptor (Homo sapiens) (P18825 whole entry, looked up): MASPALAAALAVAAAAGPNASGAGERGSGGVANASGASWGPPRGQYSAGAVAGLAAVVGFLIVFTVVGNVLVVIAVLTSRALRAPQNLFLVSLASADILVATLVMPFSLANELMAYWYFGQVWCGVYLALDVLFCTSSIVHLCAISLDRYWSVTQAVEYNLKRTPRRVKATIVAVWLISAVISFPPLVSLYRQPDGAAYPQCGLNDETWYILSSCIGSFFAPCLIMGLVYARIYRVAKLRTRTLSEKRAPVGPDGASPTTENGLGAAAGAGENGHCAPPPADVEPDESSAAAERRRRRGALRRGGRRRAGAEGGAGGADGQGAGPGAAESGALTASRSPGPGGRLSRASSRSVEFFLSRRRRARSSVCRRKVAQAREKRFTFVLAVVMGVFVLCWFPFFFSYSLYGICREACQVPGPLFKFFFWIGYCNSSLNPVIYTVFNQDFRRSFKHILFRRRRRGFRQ

[7] = blockers of RIG-like receptor reporter activation – cell-based, Sendai virus stimulus, luciferase, 10K MLSCN set, TLR/RLR signaling modifier project, primary screen (AID 602276;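 active means inhibition at or above 50% at 10 µM; inactive means inhibition below 50%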;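 further: firefly luciferase from ISG56 promoter only with Renilla not read in this screen; 0% = Sendai virus plus DMSO and 100% = medium plus DMSO without virus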); details: HEK293 RL24 IRF3 luciferase reporter, at 10 µM, stronger effect = higher value
[8] = TLR3 IRF3 reporter activation blockers – cell-based, poly I:C stimulus, luciferase, 10K MLSCN set, primary screen (AID 602277;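 active means inhibition of the reporter signal at or above 50%; inactive means inhibition below 50%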); details: HEK293-TLR3 RL24 IRF3 luciferase reporter, at 10 µM, stronger effect = higher value

| SMILES | cell count [1] | inhibition [1] | inhibition of aggregation [2] | nuclei count [2] | inhibition [3] | nuclei count [3] | fluorescence slope [4] | NADPH fluorescence slope [5] | slope [6] | inhibition [7] | inhibition [8] |
| --- | --- | --- | --- | --- | --- | --- | --- | --- | --- | --- | --- |
| COc1ccc2[nH]c(C)c(CCN3C(=O)OC(C)(C)C3(C)O)c2c1 (centres undefined) | 754 | -4% (inactive) | -15.3% (inactive) | 97.3% | -2.5% (inactive) | 111% | -0.561 (inactive) | -4.3e-05 (inactive) | 0.00701 (inactive) | 6.33% (inactive) | 23.6% (inactive) |
| N#CCCN1CCN(S(=O)(=O)c2ccc(S(=O)(=O)NC3CCCC3)cc2)CC1 | 689 | -10% (inactive) | -6.8% (inactive) | 126% | -2.1% (inactive) | 126% | -0.624 (inactive) | -3.6e-05 (inactive) | 0.00706 (inactive) | -1.55% (inactive) | 28.4% (inactive) |
| c1coc(Cn2nnnc2CN2CCN(C3CCCC3)CC2)c1 | 530 | -15.6% (inactive) | -2.8% (inactive) | 96.9% | -1.8% (inactive) | 107% | -0.408 (inactive) | 2.2e-05 (inactive) | 0.00537 (inactive) | -7.52% (inactive) | 12.8% (inactive) |
| O=C(NCC(F)(F)F)Nc1cccnc1 | 309 | 6.5% (inactive) | -5.6% (inactive) | 100% | -117% (inactive) | 119% | -0.318 (inactive) | -5.2e-05 (inactive) | 0.00372 (inactive) | -2.55% (inactive) | 3.81% (inactive) |
| Cc1nnc(SCC(=O)Nc2nccs2)s1 | 501 | -10.8% (inactive) | 12.1% (inactive) | 116% | -0.9% (inactive) | 115% | -0.413 (inactive) | -7.7e-05 (inactive) | 0.00513 (inactive) | -7.71% (inactive) | -7.69% (inactive) |
| COc1ccc(OC)c(Nc2ncnc3c2cnn3-c2ccccc2)c1 | 334 | -6.5% (inactive) | -6.7% (inactive) | 111% | -26.3% (inactive) | 113% | -0.4 (inactive) | -2.9e-05 (inactive) | 0.00524 (inactive) | -14.3% (inactive) | -62.3% (inactive) |
| CN1CCc2c(sc3c2c(=O)n(-c2cccc(Cl)c2)c2nncn32)C1 | 579 | 13.9% (inactive) | 5.9% (inactive) | 112% | 37.3% (inactive) | 105% | -0.513 (inactive) | -3.5e-05 (inactive) | 0.00609 (inactive) | -7.55% (inactive) | 11.7% (inactive) |
| Cc1ccc(-n2ncc(C(=O)N3CCc4ccccc4C3)c2NC(=O)c2ccco2)cc1C | 425 | 10.2% (inactive) | -0.3% (inactive) | 100% | 0.3% (inactive) | 114% | -0.415 (inactive) | -9.8e-05 (inactive) | 0.00658 (inactive) | 2.03% (inactive) | 20.1% (inactive) |
| COc1ccc(N2CCN(C(=O)c3c(-c4ccccc4)noc3C)CC2)cc1 | 650 | 1.1% (inactive) | -16% (inactive) | 90.4% | -7.4% (inactive) | 96% | -0.578 (inactive) | -3.3e-05 (inactive) | 0.00611 (inactive) | -19.4% (inactive) | -16.5% (inactive) |
| CN(C(=O)c1ccc2c(=O)n3c(nc2c1)CCCCC3)c1ccccc1 | 588 | -10.7% (inactive) | 23.6% (inactive) | 93.9% | 63.2% (active) | 76.9% | -0.457 (inactive) | -0.000341 (inactive) | 0.00528 (inactive) | 11.2% (inactive) | 8.93% (inactive) |
| COc1cc(OC)c(C2N(C)c3ccccc3N2C)cc1OC | 403 | 1.7% (inactive) | -0.8% (inactive) | 111% | -64.6% (inactive) | 105% | -0.502 (inactive) | -1.1e-05 (inactive) | 0.00623 (inactive) | -3.76% (inactive) | 26.3% (inactive) |
| COc1ccccc1C(=O)N1CCN(C(=O)COc2cccc(C)c2)CC1 | 430 | -5.5% (inactive) | 11.7% (inactive) | 94.2% | -52.5% (inactive) | 102% | -0.288 (inactive) | -5.4e-05 (inactive) | 0.00401 (inactive) | 14% (inactive) | 23.5% (inactive) |
| COc1cc(NC(=O)C2CCCN2S(=O)(=O)c2cccc3cccnc23)cc(OC)c1OC (centres undefined) | 667 | 0.6% (inactive) | 15.1% (inactive) | 77.6% | -75.5% (inactive) | 110% | -0.598 (inactive) | -3.4e-05 (inactive) | 0.00756 (inactive) | 14.4% (inactive) | 32% (inactive) |
| Cc1ccc(Cn2c(NCCc3ccccc3)nc3c2c(=O)n(C)c(=O)n3C)cc1 | 368 | 6.8% (inactive) | 6.1% (inactive) | 98.7% | -203% (inactive) | 108% | -0.597 (inactive) | -6.3e-06 (inactive) | 0.00517 (inactive) | 34.6% (inactive) | 29.6% (inactive) |
